Data: PubChem BioAssay AID1159580 (chemical genetic matrix, 2015)
“And” between values parts separate entries of the source, which are not always exact repeats. Equal entries are not always repeated. In all, about 5,500 compounds went through this assay and about 2,000 (36%) were called active. About 18% were inconclusive and are not listed. Cut-off read from the data, not from the text of the source: active = normalized growth mostly below about 0.91 (no sharp cut-off); inconclusive = no clear call, values can overlap the other calls; inactive = mostly above about 0.92. The list shows a part of the results.

Test: chemical genetic growth profiling, strain panel (AID 1159580);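 note: tested at 20 µM; growth read once vehicle control cultures reached saturation at 30 °C; 1 = growth at the plate median or of vehicle wells; lower values mean less growth of the strain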
Settings: S. cerevisiae deletion strains, growth OD

Measured: normalized growth

C[C@]12C=CC(=O)C=C1CCC1C2[C@@H](O)C[C@@]2(C)C1CC[C@]2(O)C(=O)CO (stereo not given in full)
inactive: locus YAL021C, strain ccr4, hits give low values 1 | locus YAL026C, strain drs2, hits give low values 0.992 | locus YAL030W, strain snc1, hits give low values 0.993 | locus YBL061C, strain skt5, hits give low values 0.999 | locus YBR009C, strain hhf1, hits give low values 0.993 | locus YBR021W, strain FUR4, hits give low values 0.979 | locus YBR023C, strain chs3, hits give low values 1 | locus YBR171W, strain sec66, hits give low values 1.01 | locus YBR229C, strain ROT2, hits give low values 0.99 | locus YBR231C, strain swc5, hits give low values 0.991 | locus YBR279W, strain paf1, hits give low values 1 | locus YCL011C, strain gbp2, hits give low values 1.01 | locus YCL016C, strain dcc1, hits give low values 0.988 | locus YCL029C, strain bik1, hits give low values 0.985 | locus YCL061C, strain MRC1, hits give low values 1.01 | locus YCL069W, strain vba3, hits give low values 0.981 | locus YCR088W, strain abp1, hits give low values 0.994 | locus YDL005C, strain med2, hits give low values 0.999 | locus YDL035C, strain GPR1, hits give low values 0.998 | locus YDL040C, strain nat1, hits give low values 0.995 | locus YDL074C, strain BRE1, hits give low values 1.01 | locus YDL101C, strain DUN1, hits give low values 0.99 | locus YDL134C, strain PPH21, hits give low values 0.986 | locus YDL185W, strain tfp1, hits give low values 0.974 | locus YDL192W, strain arf1, hits give low values 0.985 | locus YDR001C, strain nth1, hits give low values 0.997 | locus YDR069C, strain doa4, hits give low values 0.996 | locus YDR101C, strain arx1, hits give low values 0.983 | locus YDR137W, strain rgp1, hits give low values 1.03 | locus YDR150W, strain NUM1, hits give low values 0.998 | locus YDR159W, strain sac3, hits give low values 1 | locus YDR162C, strain NBP2, hits give low values 0.992 | locus YDR195W, strain ref2 0.969 | locus YDR297W, strain sur2, hits give low values 0.99 | locus YDR318W, strain mcm21, hits give low values 0.979 | locus YDR334W, strain swr1, hits give low values 0.992 | locus YDR335W, strain msn5, hits give low values 0.996 | locus YDR388W, hits give low values 0.98 | locus YDR392W, strain spt3, hits give low values 0.953 | locus YDR502C, strain sam2, hits give low values 0.992 | locus YEL003W, strain gim4, hits give low values 0.982 | locus YEL037C, strain rad23, hits give low values 0.989 | locus YEL061C, strain CIN8 (second series), hits give low values 0.99 | locus YEL061C, strain CIN8, hits give low values 0.997 | locus YER015W, strain faa2, hits give low values 1 | locus YER016W, strain bim1, hits give low values 1 | locus YER110C, hits give low values 0.975 | locus YER111C, strain swi4, hits give low values 0.999 | locus YER155C, strain BEM2 (second series), hits give low values 1.01 | locus YER155C, strain BEM2, hits give low values 0.978 | locus YER167W, strain BCK2, hits give low values 0.987 | locus YFR010W, strain ubp6, hits give low values 0.997 | locus YGL078C, strain dbp3, hits give low values 0.998 | locus YGL086W, strain mad1, hits give low values 1 | locus YGL167C, strain pmr1, hits give low values 1.01 | locus YGL173C, strain kem1, hits give low values 0.989 | locus YGL227W, strain vid30, hits give low values 0.993 | locus YGL240W, strain doc1, hits give low values 0.99 | locus YGL248W, strain PDE1, hits give low values 0.99 | locus YGL253W, strain hxk2, hits give low values 0.991 | locus YGR135W, strain pre9, hits give low values 0.995 | locus YGR229C, strain SMI1, hits give low values 0.993 | locus YGR252W, strain gcn5, hits give low values 1.06 | locus YHR013C, strain ard1, hits give low values 1.01 | locus YHR027C, strain rpn1, hits give low values 0.995 | locus YHR030C, strain SLT2, hits give low values 0.992 and 1.01 | locus YHR079C, strain IRE1 (second series), hits give low values 0.977 | locus YHR079C, strain IRE1, hits give low values 1 | locus YHR094C, strain hxt1, hits give low values 0.978 | locus YHR129C, strain ARP1, hits give low values 1.02 | locus YHR142W, strain chs7, hits give low values 0.99 | locus YHR200W, strain rpn10, hits give low values 0.981 | locus YIL066C, strain RNR3, hits give low values 0.989 | locus YIL073C, strain SPO22, hits give low values 0.946 | locus YIL125W, strain kgd1, hits give low values 0.982 | locus YIR030C, strain dcg1, hits give low values 0.984 | locus YJL092W, strain hpr5, hits give low values 0.995 | locus YJL095W, strain BCK1 (second series), hits give low values 1 | locus YJL095W, strain BCK1, hits give low values 1.01 | locus YJL115W, strain asf1, hits give low values 0.99 | locus YJL129C, strain trk1, hits give low values 0.977 | locus YJL134W, strain LCB3, hits give low values 0.988 | locus YJL154C, strain vps35, hits give low values 0.998 | locus YJL164C, strain tpk1, hits give low values 0.989 | locus YJL166W, strain qcr8, hits give low values 0.979 | locus YJL168C, strain set2, hits give low values 0.983 | locus YJL187C, strain SWE1 (second series), hits give low values 0.984 | locus YJL187C, strain SWE1, hits give low values 0.991 | locus YJR043C, strain POL32, hits give low values 0.998 | locus YJR066W, strain TOR1, hits give low values 0.942
